In PubChem BioAssay (NCATS):
Values joined by “and” are separate entries in the source; they are usually repeats but may differ in a detail not shown here. Equal values may be shown once. Results filed as inconclusive are left out. Entries that show only a call come without a potency. Unmarked numbers belong to inactive results. Active and inactive are the calls of the source. Calls come from the whole dose curve; as a rule, active = well fitted cell-killing curve with a large enough effect; inconclusive = small, poorly fitted or top-dose-only effect; inactive = flat fitted curve, though single readings scatter.

assay: qHTS of pediatric cancer cell lines to identify multiple opportunities for drug repurposing: Primary screen for BT-37 cells (AID 1347094); conditions: BT-37 viability, CellTiter-Glo luminescence, 48 h; series mostly up to 57.3 µM
Source text: Drug repurposing or repositioning has been offered as a strategy for drug development in oncology programs. This approach has special potential for childhood cancers and other rare or orphan diseases, where the expected return on new drug development has been a disincentive to pharmaceuticals. […] In this project we exploit the poly-pharmacology of drugs to discover new indications via phenotypic screening of a panel of 19 well-characterized cell lines derived from solid tumors seen in children and adolescents. The goal is to identify approved drugs with previously unrecognized anticancer properties that has the potential to reveal new mechanisms and biological processes involved in carcinogenesis or drug resistance. We employed a titration-based paradigm (quantitative high-throughput screening or qHTS), where all compounds were tested at multiple concentrations for their effect on cell viability. Concentration-response curves (CRCs) were derived directly from the primary screen, and both potency and efficacy values were used to identify compounds with robust bioactivity profiles. We screened the NIH Chemical Genomics Center (NCGC) Pharmaceutical Collection (NPC) and Mechanism Interrogation Plate (MIPE) small molecule collections of approved and investigational compounds against these cell lines; and measured metabolically active cells after 48 hours of compound treatment as a proxy for cell viability. […] Assay Submitter: Nathalia J. Martinez, National Center for Advancing Translational Sciences, National Institutes of Health, Rockville, MD, USA; email: natalia.martinez@nih.gov Shen, M et al. Quantitative high-throughput phenotypic screening of pediatric cancer cell lines identifies multiple opportunities for drug repurposing. Oncotarget 2017 Dec 19;9(4):4758-4772. PMID 29435139.
The cells were obtained from University of North Carolina (UNC), Pediatric Preclinical Testing Program (PPT), and Coriell Institute (CI). qHTS cell viability assay: Cells were assayed in growth media at a density of 500-1,000 cells/well. Five microliters of cells were dispensed into 1,536-well, white, solid-bottom, TC-treated plates (Greiner Bio One) using a multidrop dispenser and incubated at 37 degrees C, 5% CO2, under a humidified atmosphere for 5 hours. Twenty-three nanoliters of compounds and controls (neutral control DMSO or positive control bortezomib at final concentration of 2.3 µM) were subsequently transferred by Kalypsys pintool. For primary screens, the MIPE collection was tested at 11-point dilutions (final concentrations range from 0.78 nM to 46 µM) and the NPC collection at 8-point dilutions (final concentrations range from 0.59 nM to 46 µM). Compounds tested in follow-up screens were assayed at 11-point dilutions. Cells were incubated for 48 hours, followed by addition of 3 µL of CellTiter-Glo (Promega). After a 15 min incubation at room temperature, samples were analyzed for luminescence intensity using a ViewLux High-throughput CCD imager equipped with clear filters.
Potency is the fitted concentration of half-maximal effect.

| Structure (SMILES) | Potency | activity change, negative = cytotoxic |
| --- | --- | --- |
| Cc1ccc(S(=O)(=O)N[C@@H](CCCCN)C(=O)CCl)cc1 | inactive |  |
| c1ccc(C2CC2)c(OCC2=NCCN2)c1 | inactive |  |
| CC(CCc1ccccc1)NC(C)C(O)c1ccc(O)cc1 (stereo not given) | inactive |  |
| COc1ccc2c(c1OC)CN1CCc3cc4c(cc3C1C2)OCO4 (stereo not given) | 17.2 µM (active) |  |
| CNCC(O)c1ccc(O)cc1 (stereo not given) | inactive |  |
| O=[N+]([O-])c1cc([As](=O)(O)O)ccc1O | inactive |  |
| CCC1(C2=NCCN2)Cc2ccccc2O1 (stereo not given) | inactive |  |
| CC(C)(N)Cc1ccc(Cl)cc1 | inactive |  |
| CC(C)CC(N(C)C)C1(c2ccc(Cl)cc2)CCC1 (stereo not given) | inactive |  |
| NCC(CC(=O)O)c1ccc(Cl)cc1 (stereo not given) |  | -2.84% [at 0.745 µM] |
| COc1ccc(C(CN(C)C)C2(O)CCCCC2)cc1 (stereo not given) | inactive |  |
| O=c1oc2ccccc2c(O)c1C(CC(O)c1ccc(-c2ccc(Br)cc2)cc1)c1ccccc1 (stereo not given) | inactive |  |
| C[C@H]1O[C@@H](O[C@H]2[C@@H](O)C[C@H](O[C@H]3[C@@H](O)C[C@H](O[C@H]4CC[C@@]5(C)[C@H](CC[C@@H]6[C@@H]5CC[C@]5(C)[C@@H](C7=CC(=O)OC7)CC[C@]65O)C4)O[C@@H]3C)O[C@@H]2C)C[C@H](O)[C@@H]1O | 0.0098 µM (active) |  |
| Cc1ccc2c(c1)C1CN(C)CCC1N2 (stereo not given) | inactive |  |
| FC(F)(F)c1cccc(C2=CCN(CCc3ccc4ccccc4c3)CC2)c1 | inactive |  |
| NCC(O)c1ccc(O)cc1 (stereo not given) | inactive |  |
| CC1OC(C)OC(C)O1 (stereo not given) | inactive |  |
| C[C@@H]1O[C@@H](O[C@H]2C[C@@H](O)[C@]3(CO)[C@H]4[C@H](O)C[C@]5(C)[C@@H](C6=CC(=O)OC6)CC[C@]5(O)[C@@H]4CC[C@]3(O)C2)[C@H](O)[C@H](O)[C@H]1O | 15.3 nM (active) and 49 nM (active) |  |
| CN1CCN(C(=O)O[C@H]2c3nccnc3C(=O)N2c2ccc(Cl)cn2)CC1 | inactive |  |
| C#CCN(C)[C@H](C)Cc1ccccc1 | inactive |  |

| Structure (SMILES) | Potency | activity change, negative = cytotoxic |
| --- | --- | --- |
| CC(C)NCC(O)c1ccccc1Cl (stereo not given) | inactive |  |
| Cc1cccc(C)c1NC(=O)CN1CCCC1=O | inactive |  |
| C[C@]12CCC(=O)C(O)=C1CC[C@@H]1[C@@H]2CC[C@]2(C)C(=O)CC[C@@H]12 | inactive |  |
| O=P1(NCCCl)OCCCN1CCCl (stereo not given) | inactive |  |
| C[C@]12CC[C@H]3[C@@H](CCC4=CC(=O)CC[C@@H]43)[C@@H]1CC[C@@H]2OC(=O)CCc1ccccc1 | inactive |  |
| Clc1cccc(N2CCNCC2)c1 | inactive |  |
| CCCC1CCCCN1 (stereo not given) | inactive |  |
| NCC1(CC(=O)O)CCCCC1 | inactive |  |
| O=C(O)C(=O)c1cn(Cc2ccccc2)c2ccc(-c3ccc(OC(F)(F)F)cc3)cc12 | inactive |  |
| COC[C@@H](NC(C)=O)C(=O)NCc1ccccc1 | inactive |  |
| CC[C@@H](CO)NC(=O)[C@@H]1C=C2c3cccc4[nH]cc(c34)C[C@H]2N(C)C1 | inactive |  |
| O=C(NC(O)C(Cl)(Cl)Cl)NC(O)C(Cl)(Cl)Cl (stereo not given) | inactive |  |
| CC(C)=CCOc1c2occc2cc2ccc(=O)oc12 | inactive |  |
| CCN(CC)CCOC(=O)C(O)(c1ccccc1)c1ccccc1 | inactive |  |
| O=c1[nH]c2ccccc2n1CCCN1CCC(n2c(=O)[nH]c3cc(Cl)ccc32)CC1 | inactive |  |
| Nc1ccncc1 | inactive |  |
| CN(C)CCc1ccc(O)cc1 | inactive |  |
| Oc1cc(Cl)ccc1Oc1ccc(Cl)cc1Cl | 40.9 µM (active) |  |
| CCC(C(N)=O)N1CCCC1=O (stereo not given) | inactive |  |
| CN1C(=S)CN=C(c2ccccc2)c2cc(Cl)ccc21 | inactive |  |
